Reference: PubChem BioAssay (NCATS)
Inconclusive results are not listed. A number with no mark means an inactive call. Active and inactive are the calls of the source. Calls come from the whole dose curve; as a rule, active = well fitted cell-killing curve with a large enough effect; inconclusive = small, poorly fitted or top-dose-only effect; inactive = flat fitted curve, though single readings scatter. Starred links: 1 amine or outer side, 2 acyl side, 3 side chain; linkers in the order of their positions; H or OH if unused. Positions of bridges follow the written chain, without caps; N, C: chain ends. Non-standard residues stand in square brackets, D forms with d. Residues, ends and D or L forms follow the SMILES beside them. Chains are numbered I, II in the order given. *: point of attachment. Actinocin(9to1) = Cc1c2oc3c(C)ccc(C(=O)[*:1])c3nc-2c(C(=O)[*:2])c(N)c1=O; NMeV = CN[CH](C(=O)O)C(C)C; Cbz = O=C(OCc1ccccc1)*; Sar = CNCC(=O)O

Assay: qHTS of pediatric cancer cell lines to identify multiple opportunities for drug repurposing: Confirmatory screen for BT-12 cells (AID 1347112); note: nearly all actives have a fitted effect of over 55% in size
Details: BT-12 rhabdoid tumor cells, viability; series mostly up to 45.9 µM; activity change, negative = cytotoxic: at the top concentration
Excerpt: Drug repurposing or repositioning has been offered as a strategy for drug development in oncology programs. This approach has special potential for childhood cancers and other rare or orphan diseases, where the expected return on new drug development has been a disincentive to pharmaceuticals.
In this project we exploit the poly-pharmacology of drugs to discover new indications via phenotypic screening of a panel of 19 well-characterized cell lines derived from solid tumors seen in children and adolescents. The goal is to identify approved drugs with previously unrecognized anticancer properties that has the potential to reveal new mechanisms and biological processes involved in carcinogenesis or drug resistance. We employed a titration-based paradigm (quantitative high-throughput screening or qHTS), where all compounds were tested at multiple concentrations for their effect on cell viability. Concentration-response curves (CRCs) were derived directly from the primary screen, and both potency and efficacy values were used to identify compounds with robust bioactivity profiles. We screened the NIH Chemical Genomics Center (NCGC) Pharmaceutical Collection (NPC) and Mechanism Interrogation Plate (MIPE) small molecule collections of approved and investigational compounds against these cell lines; and measured metabolically active cells after 48 hours of compound treatment as a proxy for cell viability.
Assay Submitter: Nathalia J. Martinez, National Center for Advancing Translational Sciences, National Institutes of Health, Rockville, MD, USA; email: natalia.martinez@nih.gov
[1] Shen, M et al. Quantitative high-throughput phenotypic screening of pediatric cancer cell lines identifies multiple opportunities for drug repurposing. Oncotarget 2017 Dec 19;9(4):4758-4772. PMID 29435139.
The cells were obtained from University of North Carolina (UNC), Pediatric Preclinical Testing Program (PPT), and Coriell Institute (CI).
qHTS cell viability assay:
Cells were assayed in growth media at a density of 500-1,000 cells/well. Five microliters of cells were dispensed into 1,536-well, white, solid-bottom, TC-treated plates (Greiner Bio One) using a multidrop dispenser and incubated at 37 degrees C, 5% CO2, under a humidified atmosphere for 5 hours. Twenty-three nanoliters of compounds and controls (neutral control DMSO or positive control bortezomib at final concentration of 2.3 µM) were subsequently transferred by Kalypsys pintool. For primary screens, the MIPE collection was tested at 11-point dilutions (final concentrations range from 0.78 nM to 46 µM) and the NPC collection at 8-point dilutions (final concentrations range from 0.59 nM to 46 µM). Compounds tested in follow-up screens were assayed at 11-point dilutions. Cells were incubated for 48 hours, followed by addition of 3 µL of CellTiter-Glo (Promega). After a 15 min incubation at room temperature, samples were analyzed for luminescence intensity using a ViewLux High-throughput CCD imager equipped with clear filters.
% is set by controls: 0 for no effect and ±100 for the full control effect; potency is the fitted concentration of half-maximal effect.

Q: Which Potency does the source give for `CC(C)C[C@@H](C=O)NC(=O)[C@H](CC(C)C)NC(=O)[C@H](CC(C)C)NC(=O)OCc1ccccc1` (Cbz-Leu-Leu-Leu-aldehyde) here?
A: The Potency was 1.17 µM (active).

Q: With `Cn1cnc(=N)c2[nH]cnc21` as the molecule, how does the “activity change, negative = cytotoxic” value read?
A: Its value is -1.68%.

Q: With `C[C@@H](Oc1ccc2[nH]nc(C=Cc3cnn(CCO)c3)c2c1)c1c(Cl)cncc1Cl` as the molecule, how does the Potency read?
A: Its Potency is 23.3 µM (active).

Q: With `N#Cc1c(C2CCNCC2)cc(-c2c(O)cccc2OCC2CC2)nc1N` as the molecule, how does the “activity change, negative = cytotoxic” value read?
A: The value was -1.3%.

Q: Which Potency does the source give for `CC(C)(N)c1ccc(-c2nc3ccccc3nc2-c2ccccc2)cc1` here?
A: Its Potency is 0.928 µM (active).

Q: For `Cc1ncc(-c2ccnc(Nc3ccc(S(C)(=O)=O)cc3)n2)n1C(C)C`, which Potency is on record?
A: Its Potency is 3.29 µM (active).

Q: With `C[C@@]12C(=O)OC(=O)[C@@]1(C)C1CCC2O1` as the molecule, how does the Potency read?
A: The Potency was 8.27 µM (active).

Q: For `CNC(=O)c1ccc(Nc2cc(Nc3ccccc3S(=O)(=O)C(C)C)c3cc[nH]c3n2)nc1`, which Potency is on record?
A: Its Potency is 13.1 µM (active).

Q: For `CN(C)c1ccc(C(=O)NCCCCCCC(=O)NO)cc1`, which Potency is on record?
A: Its Potency is 13.1 µM (active).

Q: With `COc1cc([C@@H]2c3cc4c(cc3[C@@H](O[C@@H]3O[C@@H]5CO[C@@H](c6cccs6)O[C@@H]5[C@H](O)[C@@H]3O)[C@H]3COC(=O)[C@H]23)OCO4)cc(OC)c1O` as the molecule, how does the Potency read?
A: Its Potency is 3.69 µM (active).

Q: For `Cc1c2oc3c(C)ccc(C(=O)NC4C(=O)NC(C(C)C)C(=O)N5CCCC5C(=O)N(C)CC(=O)N(C)C(C(C)C)C(=O)OC4C)c3nc-2c(C(=O)NC2C(=O)NC(C(C)C)C(=O)N3CCCC3C(=O)N(C)CC(=O)N(C)C(C(C)C)C(=O)OC2C)c(N)c1=O` (stereo not given) (I: TVP[Sar][NMeV] / II: TVP[Sar][NMeV]; ester I:1-I:C, II:1-II:C; linker I:N-II:N via Actinocin(9to1); configuration not given here), which Potency is on record?
A: Its Potency is 0.0293 µM (active).

Q: Which Potency does the source give for `CCC(C(=O)O)C1CCC(C)C(C(C)C(O)C(C)C(=O)C(CC)C2OC3(C=CC(O)[C@@]4(CC[C@](C)(C5CC[C@@](O)(CC)C(C)O5)O4)O3)C(C)CC2C)O1` (stereo not given in full) here?
A: Its Potency is 3.69 µM (active).

Q: With `O=C(Nc1cc2cc[nH]c2cn1)c1ccccc1` as the molecule, how does the Potency read?
A: Its Potency is 14.7 µM (active).

Q: Which Potency does the source give for `Cn1cc(CNCC2CCN(c3ncc(C(=O)NO)cn3)CC2)c2ccccc21` here?
A: Its Potency is 0.369 µM (active).

Q: With `COc1cccc2c1C(=O)c1c(O)c3c(c(O)c1C2=O)C[C@@](O)(C(=O)CO)C[C@@H]3O[C@H]1C[C@H](N)[C@@H](O)[C@H](C)O1` as the molecule, how does the Potency read?
A: Its Potency is 0.585 µM (active).

Q: With `CC(C)C[C@H](NC(=O)[C@@H](NC(=O)c1cccc(-c2ccccc2)n1)[C@@H](C)O)B(O)O` as the molecule, how does the Potency read?
A: Its Potency is 0.0827 µM (active).

Q: Which Potency does the source give for `COc1cc2c(cc1OC)[C@@H]1C(=O)c3ccc4c(c3O[C@@H]1CO2)C=CC(C)(C)O4` here?
A: Its Potency is 1.31 µM (active).

Q: With `COc1cc(C[C@@H](CO)[C@H](CO)Cc2ccc(O)c(OC)c2)ccc1O` as the molecule, how does the “activity change, negative = cytotoxic” value read?
A: Its value is 2.8%.

Q: For `CC(C=CC(=O)NO)=C[C@@H](C)C(=O)c1ccc(N(C)C)cc1`, which Potency is on record?
A: Its Potency is 2.93 µM (active).

Q: For `C[C@H](NCc1ccc2c(c1)nc(NC(=O)c1ccc(-c3cn[nH]c3)s1)n2CCc1ccccc1)C(C)(C)C`, which Potency is on record?
A: The Potency was 2.93 µM (active).

Q: For `CCOC(=O)C1=C(C)NC(=S)NC1c1cccc(O)c1` (stereo not given), which “activity change, negative = cytotoxic” value is on record?
A: Its value is -5.73%.

Q: For `COc1ccc(C=Cc2cc(OC)c(OC)c(OC)c2)cc1NC(=O)[C@H](N)CO`, which Potency is on record?
A: Its Potency is 0.117 µM (active).

Q: For `COC(=O)[C@@H]1[C@H]2C[C@@H]3c4[nH]c5ccccc5c4CCN3C[C@@H]2CC[C@@H]1O`, which “activity change, negative = cytotoxic” value is on record?
A: The value was -0.626%.

Q: For `O=S(=O)(O)CCSSCCS(=O)(=O)O`, which “activity change, negative = cytotoxic” value is on record?
A: Its value is -11.8%.

Q: For `CCN(CC)CCNC(=O)c1c(C)[nH]c(C=C2C(=O)Nc3ccc(F)cc32)c1C`, which Potency is on record?
A: The Potency was 33.9 µM (active).

Q: Which Potency does the source give for `Cc1cnc(Nc2ccc(N3CCN(C)CC3)cc2)nc1Nc1cccc(S(=O)(=O)NC(C)(C)C)c1` here?
A: The Potency was 16.5 µM (active).

Q: With `CC(C)C[C@H](NC(=O)CNC(=O)c1cc(Cl)ccc1Cl)B1OC(=O)CC(CC(=O)O)(C(=O)O)O1` (stereo not given in full) as the molecule, how does the Potency read?
A: The Potency was 0.414 µM (active).

Q: For `CS[C@H]1SC[C@@H]2C(=O)N(C)[C@H](C(C)C)C(=O)OC[C@H](NC(=O)c3cnc4ccccc4n3)C(=O)N[C@H](C)C(=O)N(C)[C@@H]1C(=O)N(C)[C@H](C(C)C)C(=O)OC[C@H](NC(=O)c1cnc3ccccc3n1)C(=O)N[C@H](C)C(=O)N2C`, which Potency is on record?
A: The Potency was 0.0093 µM (active).

Q: For `C=CC(=O)Nc1cccc(Nc2nc(NC3CCC(N(C)C)CC3)nc3c2ncn3C(C)C)c1` (stereo not given), which Potency is on record?
A: The Potency was 1.17 µM (active).

Q: Which Potency does the source give for `COc1cccc2c1C(=O)c1c(O)c3c(c(O)c1C2=O)C[C@@](O)(C(=O)CO)C[C@@H]3O[C@H]1C[C@H](N)[C@H](OC2CCCCO2)[C@H](C)O1` (stereo not given in full) here?
A: Its Potency is 10.4 µM (active).

Q: With `CC(C=CC1=C(C)CCCC1(C)C)=CC=CC(C)=CC(=O)Nc1ccc(O)cc1` as the molecule, how does the Potency read?
A: Its Potency is 24 µM (active).

Q: Which Potency does the source give for `FC(F)c1nc2ccccc2n1-c1nc(N2CCOCC2)nc(N2CCOCC2)n1` here?
A: The Potency was 1.04 µM (active).

Q: For `CN[C@H]1[C@@H](O)[C@@H]2O[C@@H]3O[C@H](C)CC(=O)[C@]3(O)O[C@@H]2[C@@H](NC)[C@H]1O`, which “activity change, negative = cytotoxic” value is on record?
A: The value was 5.15%.

Q: For `COc1cc(O)c2c(c1)C1OC1C[C@H](O)[C@H](O)C(=O)C=CC[C@H](C)OC2=O` (stereo not given in full), which Potency is on record?
A: Its Potency is 16.5 µM (active).

Q: With `CCS(=O)(=O)Nc1ccc2[nH]c(O)c(C(=Nc3ccc(CN4CCCCC4)cc3)c3ccccc3)c2c1` as the molecule, how does the Potency read?
A: Its Potency is 18.5 µM (active).

Q: Which Potency does the source give for `O=C(C=CC#Cc1cccc(NS(=O)(=O)c2ccccc2)c1)NO` here?
A: Its Potency is 18.5 µM (active).

Q: For `C[N+](C)([O-])CCNc1ccc(NCC[N+](C)(C)[O-])c2c1C(=O)c1c(O)ccc(O)c1C2=O`, which “activity change, negative = cytotoxic” value is on record?
A: The value was -6.82%.

Q: For `Cn1cc(-c2cnn3c(N)c(Br)c([C@H]4CCCNC4)nc23)cn1`, which “activity change, negative = cytotoxic” value is on record?
A: The value was -8.34%.

Q: For `NS(=O)(=O)OC[C@@H]1C[C@@H](n2ccc3c(N[C@H]4CCc5ccccc54)ncnc32)C[C@H]1O`, which “activity change, negative = cytotoxic” value is on record?
A: Its value is -21.3%.

Q: For `CC(=O)SCC(Cc1ccccc1)C(=O)NCC(=O)OCc1ccccc1` (stereo not given), which “activity change, negative = cytotoxic” value is on record?
A: The value was -11.2%.
